Results: publication PMC4242493, “Sequence specificity incompletely defines the genome-wide occupancy of Myc”
Over roughly 33,000 sequences, “normalized occupancy” has its median near 0.075; the highest 2% begin near 0.095. This excerpt belongs to a sample that is enriched for the highest values.

biological target: MaxL homodimer (Homo sapiens, UniProt P61244 1-160); assay: universal protein-binding microarray (PBM); PBS-based mixture, 10 nM His-tagged protein dimer, 2% milk, 200 ng/uL BSA, 50 ng/uL salmon testes DNA, 0.02% TX-100; detection with Alexa 488 anti-His antibody;; high values mean tight binding; details: protein: recombinant; tags: C-terminal His-tag (pET21a); chain copies: 2; dsDNA, one strand shown
How it was run: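 His-tagged protein dimer at 10 nM was bound to Agilent 4 x 44 K 'all 10-mer' universal arrays and detected with 10 ng/μL fluorophore-conjugated anti-His antibody on a GenePix 4400A, giving an intensity per 8-mer. Binding occupancy normalises each intensity to the top-ranked one.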

Sequence of MaxL homodimer (P61244 whole entry): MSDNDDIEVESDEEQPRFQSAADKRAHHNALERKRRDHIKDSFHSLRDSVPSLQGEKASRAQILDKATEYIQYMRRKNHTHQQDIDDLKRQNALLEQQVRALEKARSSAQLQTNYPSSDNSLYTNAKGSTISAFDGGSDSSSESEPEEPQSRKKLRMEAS

Q: AGCGTTGG was tested. Which binding signal did it give?
A: 0.0764 normalized occupancy

Q: Which binding signal does the source give for AAGACTAT here?
A: 0.0779 normalized occupancy

Q: With CAGCATGC as the sequence, how does the binding signal read?
A: 0.126 normalized occupancy

Q: With CAATTAAA as the sequence, how does the binding signal read?
A: 0.0744 normalized occupancy

Q: How did the binding signal turn out when ATTGATAA was run?
A: 0.0774 normalized occupancy

Q: How did the binding signal turn out when AACCACAT was run?
A: 0.0973 normalized occupancy

Q: With GTGTGTGA as the sequence, how does the binding signal read?
A: 0.0839 normalized occupancy

Q: With CCCGTGAG as the sequence, how does the binding signal read?
A: 0.0759 normalized occupancy

Q: How did the binding signal turn out when AACATCGC was run?
A: 0.0768 normalized occupancy

Q: With CATGGTCG as the sequence, how does the binding signal read?
A: 0.0925 normalized occupancy

Q: How did the binding signal turn out when AATATAAG was run?
A: 0.0817 normalized occupancy

Q: GTGGAAAA was tested. Which binding signal did it give?
A: 0.0879 normalized occupancy

Q: Which binding signal does the source give for GACGCGAA here?
A: 0.0735 normalized occupancy

Q: CATGCTTA was tested. Which binding signal did it give?
A: 0.104 normalized occupancy

Q: How did the binding signal turn out when CTGCATGA was run?
A: 0.083 normalized occupancy

Q: With GTATGGAA as the sequence, how does the binding signal read?
A: 0.0836 normalized occupancy

Q: For CCCACGAA, which binding signal is on record?
A: 0.0758 normalized occupancy

Q: Which binding signal does the source give for ATTCCACA here?
A: 0.0794 normalized occupancy

Q: Which binding signal does the source give for TAGCATCA here?
A: 0.0821 normalized occupancy

Q: For GCTTAGAC, which binding signal is on record?
A: 0.0762 normalized occupancy

Q: AAGAGGAA was tested. Which binding signal did it give?
A: 0.0726 normalized occupancy

Q: Which binding signal does the source give for GTATTGAC here?
A: 0.0759 normalized occupancy

Q: With CAGGCACC as the sequence, how does the binding signal read?
A: 0.0774 normalized occupancy

Q: CACGCTAC was tested. Which binding signal did it give?
A: 0.0972 normalized occupancy

Q: How did the binding signal turn out when AAAACGTT was run?
A: 0.0743 normalized occupancy

Q: How did the binding signal turn out when CCCTAAAA was run?
A: 0.076 normalized occupancy

Q: ACCTGATG was tested. Which binding signal did it give?
A: 0.0825 normalized occupancy

Q: Which binding signal does the source give for AGAGTGCA here?
A: 0.0743 normalized occupancy

Q: How did the binding signal turn out when CATGTCTC was run?
A: 0.0933 normalized occupancy

Q: Which binding signal does the source give for CGATTAAG here?
A: 0.0743 normalized occupancy

Q: For CGTGCTGC, which binding signal is on record?
A: 0.09 normalized occupancy

Q: With TGAATCCA as the sequence, how does the binding signal read?
A: 0.0757 normalized occupancy

Q: With GATAGTGC as the sequence, how does the binding signal read?
A: 0.0782 normalized occupancy

Q: How did the binding signal turn out when CGCGCACA was run?
A: 0.0822 normalized occupancy

Q: Which binding signal does the source give for CCCACGCC here?
A: 0.099 normalized occupancy

Q: CGCATCAG was tested. Which binding signal did it give?
A: 0.0761 normalized occupancy

Q: With CAGCATAA as the sequence, how does the binding signal read?
A: 0.0808 normalized occupancy

Q: Which binding signal does the source give for ATGATAAA here?
A: 0.0793 normalized occupancy

Q: Which binding signal does the source give for TCTTGTAA here?
A: 0.0718 normalized occupancy

Q: Which binding signal does the source give for GATGTGGC here?
A: 0.0839 normalized occupancy

Q: With CCACGGGA as the sequence, how does the binding signal read?
A: 0.0794 normalized occupancy

Q: How did the binding signal turn out when ACGTGGAG was run?
A: 0.0976 normalized occupancy

Q: For ATGAGGGG, which binding signal is on record?
A: 0.0902 normalized occupancy

Q: How did the binding signal turn out when AAACATGA was run?
A: 0.0907 normalized occupancy

Q: With CGTGACCA as the sequence, how does the binding signal read?
A: 0.0992 normalized occupancy

Q: GACGTGAA was tested. Which binding signal did it give?
A: 0.0766 normalized occupancy

Q: How did the binding signal turn out when CACGCGCC was run?
A: 0.116 normalized occupancy

Q: Which binding signal does the source give for ATTATGTA here?
A: 0.0828 normalized occupancy

Q: Which binding signal does the source give for CTCTATTA here?
A: 0.0807 normalized occupancy

Q: Which binding signal does the source give for AGCATGGG here?
A: 0.106 normalized occupancy

Q: CCTCATGC was tested. Which binding signal did it give?
A: 0.109 normalized occupancy

Q: CTCGATAC was tested. Which binding signal did it give?
A: 0.0749 normalized occupancy

Q: CCACGCAG was tested. Which binding signal did it give?
A: 0.0904 normalized occupancy

Q: How did the binding signal turn out when ACCGTGAT was run?
A: 0.0871 normalized occupancy

Q: How did the binding signal turn out when CCCACGAG was run?
A: 0.0996 normalized occupancy

Q: For CCAATCTA, which binding signal is on record?
A: 0.073 normalized occupancy

Q: For ACACATGG, which binding signal is on record?
A: 0.159 normalized occupancy

Q: With CAACGTGG as the sequence, how does the binding signal read?
A: 0.154 normalized occupancy

Q: For AAATGCGT, which binding signal is on record?
A: 0.0858 normalized occupancy

Q: With ACATGTAC as the sequence, how does the binding signal read?
A: 0.0958 normalized occupancy

Q: How did the binding signal turn out when CCATGGTA was run?
A: 0.0851 normalized occupancy

Q: With CTAACATC as the sequence, how does the binding signal read?
A: 0.0796 normalized occupancy

Q: How did the binding signal turn out when CAGGTGAC was run?
A: 0.0878 normalized occupancy

Q: With AACAGGTC as the sequence, how does the binding signal read?
A: 0.0733 normalized occupancy

Q: With ATACGTTC as the sequence, how does the binding signal read?
A: 0.0794 normalized occupancy

Q: How did the binding signal turn out when CGCGTGCA was run?
A: 0.134 normalized occupancy

Q: How did the binding signal turn out when AAGCAACG was run?
A: 0.0753 normalized occupancy

Q: How did the binding signal turn out when ATCGTGTA was run?
A: 0.0829 normalized occupancy

Q: GTTTACCA was tested. Which binding signal did it give?
A: 0.0757 normalized occupancy

Q: Which binding signal does the source give for AAGGTGCT here?
A: 0.0733 normalized occupancy

Q: How did the binding signal turn out when ACCCGCTG was run?
A: 0.0761 normalized occupancy

Q: Which binding signal does the source give for CTGGTTAC here?
A: 0.0749 normalized occupancy

Q: With AAATGCTG as the sequence, how does the binding signal read?
A: 0.0762 normalized occupancy

Q: Which binding signal does the source give for ACAAGGCT here?
A: 0.0781 normalized occupancy

Q: Which binding signal does the source give for ACACGTAC here?
A: 0.0858 normalized occupancy

Q: Which binding signal does the source give for ACGTGAAT here?
A: 0.0824 normalized occupancy

Q: For AGCGCACG, which binding signal is on record?
A: 0.0877 normalized occupancy

Q: For CCAGAATC, which binding signal is on record?
A: 0.0733 normalized occupancy

Q: CATCTGTC was tested. Which binding signal did it give?
A: 0.0856 normalized occupancy

Q: With AAACGTAA as the sequence, how does the binding signal read?
A: 0.0743 normalized occupancy

Q: With CCCCCACA as the sequence, how does the binding signal read?
A: 0.0839 normalized occupancy

Q: How did the binding signal turn out when TCACGTCA was run?
A: 0.0819 normalized occupancy

Q: Which binding signal does the source give for AACAAACC here?
A: 0.074 normalized occupancy

Q: With CCGACTTA as the sequence, how does the binding signal read?
A: 0.0735 normalized occupancy

Q: With CACGCGGA as the sequence, how does the binding signal read?
A: 0.15 normalized occupancy

Q: AAGACAAG was tested. Which binding signal did it give?
A: 0.0722 normalized occupancy

Q: How did the binding signal turn out when ACATATGT was run?
A: 0.0906 normalized occupancy

Q: For CCACCATC, which binding signal is on record?
A: 0.0768 normalized occupancy

Q: With CAGCACGA as the sequence, how does the binding signal read?
A: 0.0909 normalized occupancy

Q: With AACACATT as the sequence, how does the binding signal read?
A: 0.0903 normalized occupancy

Q: Which binding signal does the source give for GCGTGCCC here?
A: 0.0965 normalized occupancy

Q: ACATATGA was tested. Which binding signal did it give?
A: 0.0952 normalized occupancy

Q: Which binding signal does the source give for CTGTGGAC here?
A: 0.0726 normalized occupancy

Q: With GTTGAAGA as the sequence, how does the binding signal read?
A: 0.082 normalized occupancy
